In PubChem BioAssay (NCI) one finds growth data, which are given here for five compounds.

The panel holds about 83,000 compounds, 20% with a hit somewhere; the sample as a whole holds those more often.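 Compound tested at a single concentration for 48 hours in 96-well plates; a percent growth value below 10 was scored as active.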 A number with no mark means an inactive call. The source made the active and inactive calls.

This assay has as its system HL-60(TB) leukemia. The assay can be described thus: NCI-60 one-dose screen, 48 h (100 = growth as untreated, 0 = no growth, -100 = all killed). Conditions: 10 µM unless noted.
In the case of `Cn1cc(-c2cc3nc(-c4cn(C)c5ncc(Br)cc45)cc(N)n3n2)c2ccccc21`, the growth was -60.3% (active).

As to `COc1ccc2[nH]cc(-c3cc(N)n4nc(-c5cn(C)c6ccccc56)cc4n3)c2c1`, the growth was -40.7% (active).

`COc1ccc(C2OC[C@@]3(C)C4CC[C@]5(C)C(CC=C6C7CC(C)(C)CC[C@]7(C(=O)O)CC[C@]65C)[C@@]4(C)C[C@@H](O)[C@@H]3O2)cc1` (stereo not given in full): the growth was 46.9%.

In the case of `O=c1[nH]c2ccccc2cc1CSc1cccc(Nc2nccc(-c3ccc4ccccc4c3)n2)c1`, the growth was 93.5%.

Take `CCOc1ccc(-c2cc(-c3cc(C(C)C)c(O)cc3C)nn2-c2ccc(S(N)(=O)=O)cc2)cc1`: the growth was 9.77% (active).
